Assay outcomes: PubChem, National Center for Advancing Translational Sciences (NCATS)
HPGD inh = inhibitors of human 15-hydroxyprostaglandin dehydrogenase (HPGD). P15428. purified HPGD, NADH fluorescence kinetic, PGE2 substrate. Potency, µM, for inactives: at the top dose activity change, negative = inhibition, actives largely listed as inhibitors. actives 4.3% (n = 150,000). AID 894; note: potency is the fitted concentration of half-maximal effect
Target sequence (P15428 whole entry, looked up): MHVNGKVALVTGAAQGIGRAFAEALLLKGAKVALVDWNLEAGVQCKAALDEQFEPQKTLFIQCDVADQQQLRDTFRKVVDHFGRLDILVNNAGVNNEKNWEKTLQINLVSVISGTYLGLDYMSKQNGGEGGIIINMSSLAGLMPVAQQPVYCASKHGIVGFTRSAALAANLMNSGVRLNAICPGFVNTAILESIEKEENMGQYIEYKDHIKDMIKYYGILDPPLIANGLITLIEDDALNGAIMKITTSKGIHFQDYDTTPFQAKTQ
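NADH formation kinetics: reaction with 30 uM PGE2 and 1 mM NAD+ (final), 20 nM enzyme, Tris-HCl pH 8 with Tween 20, after 15 min compound preincubation at room temperature. Fluorescence change, last versus first of five reads.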
ALDH1A1 inh = ALDH1A1 (human) enzyme inhibition; AID 1030; P00352; Potency, µM (series often up to 75.3 µM), for inactives: top-dose activity, negative = inhibition, usual class: inhibitors; actives 7.3% (n = 220,000); Purified ALDH1A1, NADH fluorescence, propionaldehyde substrate;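 note: potency is the fitted concentration of half-maximal effect; plate controls were no enzyme wells and a reference inhibitor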
ALOX12 inhib = blocks human 12-lipoxygenase activity. P18054. Potency, µM (top dose mostly 57.1 µM), without a hit: at the top dose activity change, negative = inhibition, most hits filed as inhibitors. actives 0.12% (n = 150,000). purified 12-hLO, xylenol orange hydroperoxide absorbance. AID 1452; active = well fitted inhibition curve with a large enough effect; inconclusive = small, poorly fitted or top-dose-only effect; note: potency is the fitted concentration of half-maximal effect; nearly all actives have a fitted effect of over 55% in size
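Purified human 12hLO (150 nM), preincubated 15 min with compound, then 40 uM arachidonic acid for 30 min, room temperature, Hepes pH 7.0 with 0.01% Triton X-100. Hydroperoxide detected by ferrous iron/xylenol orange; 573/405 nm absorbance ratio gives reaction progress.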
PNC assembly inh = blocks assembly of the perinucleolar compartment | PC3M PTB-GFP, PNC prevalence imaging, 16 h; hits give low values | actives 3.1% (n = 140,000) | activity change (PNC), negative = inhibition, % at 10 µM;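 active = readout at or below -70, meaning at least 70% loss of cells showing the perinucleolar compartment, a nuclear body marking cancer cells; inconclusive = readout between -30 and a set limit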;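 note: plate controls were DMSO wells for no effect and camptothecin positive control wells for full effect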
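PC3M cells stably expressing PTB-GFP, 750–1000 cells/well, treated 16 h at 37 °C with compound (23 nl of library stock), in duplicate. After paraformaldehyde fixation and Hoechst stain, imaged at 20x; PNC prevalence scored by image analysis.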
LMNA splice mod = LMNA splicing modulation; HeLa LMNA splicing GFP/RFP minigene ratio, 48 h; Potency, µM (series often up to 46.1 µM), inactives show top-dose ratio change, negative = inhibition, usual class: inhibitors; actives 0.01% (n = 200,000); AID 1487; active = well fitted inhibition curve with a large enough effect in the signal ratio, with a control signal flat, not every such curve was filed as active; inconclusive = small, poorly fitted or top-dose-only effect, or effect the other way, or a change in a side signal; the % refers to the signal ratio; note: potency is the fitted concentration of half-maximal effect
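Read-out is the ratio of GFP to DsRed2 object intensity, acquired by 488 nm laser-scanning cytometry on HeLa lamin A-EGFP minigene reporter cells. Compound incubation 48 hrs at 37 °C in Opti-MEM with 2% FBS; DMSO 0.5% final.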
* hit, by the source's call; ? = inconclusive; . = no result given; [ ] = remark or other dose. Compounds with a hit are over-represented: about 10% of the library has one in this group of screens. Unless noted, calls come from the whole dose curve; as a rule, active = well fitted inhibition curve with a large enough effect (not every such curve was filed as active); inconclusive = small, poorly fitted or top-dose-only effect, or another doubt; inactive = no such curve, though single readings can be large or run the other way. Unless noted, % is set by controls: 0 for no effect and ±100 for the full control effect.

SMILES	HPGD inh	ALDH1A1 inh	ALOX12 inhib	PNC assembly inh	LMNA splice mod
CCN1CCN(C(=S)c2ccc(OC)cc2)CC1	.	-14.4%	.	.	-2.7%[46 µM]
CCn1c(C)c(C(C)=O)c(N2CCN(c3cccc(Cl)c3)CC2)nc1=S	?	14.1µM*	-27.4%	6.1	-4.0%
CCNc1ncc2nc(C)c(=O)n(C[C@H]3CCCO3)c2n1	.	?	.	.	-9.2%
CCC(C)c1ccc(O)c(NC(=S)NC(=O)c2cccnc2)c1 (stereo not drawn)	.	31.6µM*	.	.	0.4%[46 µM]
CCc1ccc2oc(-c3cc(N)cc(C)c3O)nc2c1	-4.9%	?	-13.6%	-107.1*	-17.3%
O=C(C1COc2ccccc2O1)N1CCOCC1 (stereo not drawn)	-24.8%	6.9%	5.3%	?	2.8%
CCOc1ccc(NC(=O)C(C)n2c(=O)cc(C)c3c(C)nn(-c4ccccc4)c32)cc1 (stereo not drawn)	.	.	.	.	-19.4%[46 µM]
CC1=C(C(=O)Nc2ccc(C)cc2)C(c2cccs2)NC(=S)N1 (stereo not drawn)	-2.3%	?	-4.9%	24.1	-5.5%
COC/C=C/C1=CC2=CC(=O)C(C)(OC(=O)c3cnc4ccccc4n3)C(=O)C2=CO1 (stereo not drawn)	-7.6%	0.0%	3.8%	.	.
COc1ccccc1CCNC(=O)C(=O)NCC(c1cccnc1)N1CCN(c2ccccc2)CC1 (stereo not drawn)	.	.	.	.	6.4%[46 µM]
COc1ccc(CNCCSc2nnnn2-c2ccccc2)cc1	.	.	.	.	5.6%[46 µM]
O=C(CSc1nc2ccccc2nc1Cc1ccc(Cl)cc1)N1CCCCC1	.	.	.	.	-23.4%[46 µM]
CNc1cc(-c2ccccc2C)ncn1	.	4.3%	.	.	3.5%
COc1ccccc1N1Cc2ccccc2C1	?	8.91µM*	-5.6%	?	2.5%
Cc1noc(C)c1COC(=O)/C=C/c1ccccc1Cl	.	-1.4%	.	.	16.1%[46 µM]
CN(CCc1ccc(Cl)c(Cl)c1)CCN1CCCCCC1	1.2%	-6.0%	-2.4%	.	.
Cc1cc(C)c2c(=O)cc(CSc3nnc(-c4ccccc4)n3C)[nH]c2c1	.	.	.	.	-7.7%[46 µM]
CCOc1ccc(-c2nc(Cn3c(=O)cc(-c4ccccc4)c4c(C)nn(C)c43)c(C)o2)cc1OC	.	.	.	.	-9.8%[46 µM]
CCn1cc(C(=O)NCC2CCCO2)c(=O)c2cc(S(=O)(=O)N(C)C)ccc21 (stereo not drawn)	-10.8%	4.1%	-0.2%	21.7	-13.7%
O=C(CSc1nnc(CN2CCOCC2)n1-c1ccccc1)Nc1ccc(Cl)cc1	-10.4%	22.4µM*	-6.8%	132.3	-1.0%
CCCNC(=O)OC[C@@H]1O[C@H](CCO/N=C\[C@@H](OC)[C@H](C)/C=C\CC(=O)OC)C=C[C@@H]1Oc1ccc(OC)cc1	.	-6.4%[13.5 µM]	.	.	.
Cc1ccc(S(=O)(=O)c2cn(Cc3ccccc3)c3cc(N4CCCC4)c(F)cc3c2=O)cc1C	.	.	.	.	12.0%[46 µM]
O=[N+]([O-])c1cc2c(cc1/C=N/n1c(-c3ccccc3)n[nH]c1=S)OCO2	3.16µM*	12.6µM*	-10.2%	?	8.8%
CCc1ccc(S(=O)(=O)NC(=S)NC2CCCCC2)cc1	.	25.1µM*	.	.	.
O=C(CSc1nc2ccccc2s1)c1cc2ccccc2o1	22.4µM*	?	-10.3%	11.9	-13.6%
CC(=O)N1CCC(=NNC(=O)CSc2cc(C)c(Br)cc2C)CC1	25.1µM*	?	0.2%	?	-9.4%
CCCSc1ncnc2c1oc1ccccc12	20µM*	?	-4.7%	24.1	-3.2%
O=C(Nc1cccc(F)c1)C1CCN(c2nc3ccccc3[nH]2)CC1	.	.	.	.	-9.3%[46 µM]
CCOC(=O)/C(C#N)=C/c1cc(C)n(-c2ccc(C)cc2)c1C	-14.2%	11.2µM*	-8.9%	-10.4	?
Cc1c(C(=O)N/N=C/c2ccc(N(C)C)cc2)[nH]c2ccc(Cl)cc12	-18.1%	?	-1.2%	-113.0*	-16.8%
